Experimental findings from paper PMC13494018 are described below.

The chains are these.
B1: d1r7_design_ppi_290_dldesign_0_cycle0_af2pred (protein)
chain: SAEAAEAEAAAARELAREMYALTPEEAAERMTALFLESPGRALRAATELVRAEGPAALPLAQAWLRAGVAAAQAA
B2: d1r7_design_ppi_24_dldesign_0_cycle0_af2pred (protein)
chain: SELGAILDRASEVSKRAVEVEKKAKEKGLEEALELAREALKEVQAALSLIAKGGDLADAQAKLEEGEKLLEEAEKKLKEE
B3: d1r7_design_ppi_420_dldesign_0_cycle1_af2pred (protein)
chain: MTKAEVVAEAIAVAKEAAKIAKANKESPEVQELQKKALDLAFKALASNDAAEAQKYAEKAKEVKKELEKKAKEL
B4: d1r7_design_ppi_393_dldesign_0_cycle1_af2pred (protein)
chain: EKLHPQAVAALKAQARNAAKLDPETMKKMAENVAKLVTLLSPAKAKEAEKVKELLLKAAEAKKKGAGEETLKALVEEAAKVIAE
B5: d1r7_design_ppi_304_dldesign_0_cycle0_af2pred (protein)
chain: AAEAAAAAAATARASAAMAAFARRRLEEGAAAGPEALARAVAELEALAAHADPAIGAALRAALAATLAALAAAA
B6: d1r7_design_ppi_396_dldesign_0_cycle0_af2pred (protein)
chain: SSPVEQAMKVIEKYMKELAKVVGQEKADAAKNLLFGALAKGVHAGVEAAKAELQAAAKEIQKEIKDPEAQKIIQEATKEAIKELE
B7: d1r7_design_ppi_29_dldesign_0_cycle1_af2pred (protein)
chain: SAATAVALAQAAITFGRSALAAAERAPPERGAKILEAAAEILTAAAAQAPALAAETQALAAEARERAAELAAAAAA
B8: d1r7_design_ppi_302_dldesign_0_cycle1_af2pred (protein)
chain: SPVAAQAEALRDAAVAVAKTGNPEAAAAAAHAAVAQMNRLALAHPEENATASSEAVATLEEVDRLRAAQRAAAG
B9: d1r7_design_ppi_322_dldesign_0_cycle0_af2pred (protein)
chain: MTLEDLKRAAKAYLHGLANLAAGLGLEELAKKLREAAANVDDAKALKEGAELAKELAALSTPEAAEFAKLAAEVAKAAAKAVEAA
B10: d1r7_design_ppi_71_dldesign_0_cycle1_af2pred (protein)
chain: DYAAQQLALTTRAQEVAERAKKAGKELGNPEEAKKIQQLASLAQALAINPATFPQAEKKLEEAEKRAKKLEKKAKE
B11: d1r7_design_ppi_252_dldesign_0_cycle1_af2pred (protein)
chain: VKEEAVALAKEAAALAREAAELLAPDPLLAAQAQRLAERAEELAERAKAASEEEAKELLEEARVLLAQAELLLTIARQR
B12: d1r7_design_ppi_77_dldesign_0_cycle1_af2pred (protein)
chain: SAVEDAANAIWEAAKAMAKAVPEAAATVDKLAREAVRALMLGDYEKAAKIVKEMAKAVAKADPKAAKKAEELAKKTVAKIKAA
B13: d1r7_design_ppi_446_dldesign_0_cycle1_af2pred (protein)
chain: GEAARNAEEIFADSRERARALAAEYRASGDPADLAIAAELEEALARAEEEGPAGGVRLIILTDGILQARAAAAA
B14: d1r7_design_ppi_270_dldesign_0_cycle1_af2pred (protein)
chain: SMEKALEYLEKAKKSLEEGDKAKAAGDKARALGYYQLAAAYAKSAAHLAKDNPELAKEAKELEKEAKAKLAEVRAA
B15: d1r7_design_ppi_241_dldesign_0_cycle0_af2pred (protein)
chain: SELEARGERIKREAEELRRRAEASTDAEEALAYATELVALAAEAAALGDSEAASVAVRAAAAAHAHAQALRA
B16: d1r7_design_ppi_147_dldesign_0_cycle1_af2pred (protein)
chain: AAAAAKATAKQIAAIAEEAIAKVKAATPEEAKKIAAEANQQIRALAAAAAAAHPEVAAAVAAAATAAIQRVLSTAIEVVSA
B17: d1r7_design_ppi_300_dldesign_0_cycle0_af2pred (protein)
chain: MQVMLDAGEYLAKALKATGLEEAKEMAEEVLKAMKEAASLSPEEAESILGELMRKTIAKTGVVGAQAAALAYAHLAELKAA
B18: d1r7_design_ppi_351_dldesign_0_cycle0_af2pred (protein)
chain: EELEEKKKKAIELLKKAKEKAEKIGDTAVAAAAENAIKAIEAGNLEAAISNARLAKAIAAEDPALKEAAELAKKALEELEEAKKLAEA
B19: d1r7_design_ppi_74_dldesign_0_cycle1_af2pred (protein)
chain: AKEKAEELYKKFSEEINKSLALLGKAGLAAVEDPAKGAELFKKAKAELEEAKKYAKKLEELDPELGKKAKAELKKVQDLYDGTYKANV

The target of the assay is CD276, Q5ZPR3.
CD276, Q5ZPR3, sequence (Q5ZPR3 whole entry): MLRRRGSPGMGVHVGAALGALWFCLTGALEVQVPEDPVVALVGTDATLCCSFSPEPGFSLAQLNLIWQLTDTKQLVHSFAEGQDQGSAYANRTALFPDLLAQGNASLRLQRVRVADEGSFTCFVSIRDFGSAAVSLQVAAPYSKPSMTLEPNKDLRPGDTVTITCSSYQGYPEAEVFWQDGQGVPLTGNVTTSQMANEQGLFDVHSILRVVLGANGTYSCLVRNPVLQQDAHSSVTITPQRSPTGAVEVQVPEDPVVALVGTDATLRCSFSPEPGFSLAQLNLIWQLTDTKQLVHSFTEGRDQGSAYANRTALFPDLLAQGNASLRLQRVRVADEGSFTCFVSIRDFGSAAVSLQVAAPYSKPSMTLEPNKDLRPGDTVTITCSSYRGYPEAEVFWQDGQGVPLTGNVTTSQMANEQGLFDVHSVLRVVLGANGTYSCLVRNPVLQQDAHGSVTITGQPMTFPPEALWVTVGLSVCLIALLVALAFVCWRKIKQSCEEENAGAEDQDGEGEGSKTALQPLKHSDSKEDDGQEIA
Take B1: the “binding in a display sort” value is “not found (inactive)”.

Consider B2, for which the “binding in a display sort” value is “not found (inactive)”.

Take B3: the “binding in a display sort” value is “not found (inactive)”.

With B4, the “binding in a display sort” value was “not found (inactive)”.

As to B5, the “binding in a display sort” value was “not found (inactive)”.

As for B6, the “binding in a display sort” value was “not found (inactive)”.

With B7, the “binding in a display sort” value is “not found (inactive)”.

Regarding B8, the “binding in a display sort” value was “not found (inactive)”.

With B9, the “binding in a display sort” value is “not found (inactive)”.

As for B10, the “binding in a display sort” value is “not found (inactive)”.

On to B11, for which the “binding in a display sort” value is “not found (inactive)”.

Consider B12, for which the “binding in a display sort” value was “not found (inactive)”.

Regarding B13, the “binding in a display sort” value was “not found (inactive)”.

Turning to B14, the “binding in a display sort” value is “not found (inactive)”.

For B15, the “binding in a display sort” value is “not found (inactive)”.

Take B16: the “binding in a display sort” value is “not found (inactive)”.

Consider B17, for which the “binding in a display sort” value is “not found (inactive)”.

B18: the “binding in a display sort” value was “not found (inactive)”.

Take B19: the “binding in a display sort” value was “not found (inactive)”.
